Test results published in PMC7819943, “Rice protein-binding microarrays: a tool to detect cis-acting elements near promoter regions in rice”.
In all, about 68,000 sequences were measured (“fluorescence intensity (a.u.)”: median about 9,100, highest 2% from about 16,000 on). The full list was thinned out, with the highest values kept by preference.

What follows are sequences tested against OsWRKY34 (Oryza sativa, UniProt Q0JBA9 1-250) (assay: protein-binding microarray (RPBM); PBS, 2% BSA, 51.3 ng/ul salmon testes DNA, 50 uM zinc acetate, 200 nM TF, 25 C, 1 h; high values mean tight binding). Details: protein: recombinant; tags: N-terminal polyhistidine and DsRed monomer fusion (pET32a); label: CyDye5-dUTP incorporated in the synthesized complementary strand; 3' TTTTT single-stranded linker to array surface; dsDNA, one strand shown.
Chain of OsWRKY34 (Q0JBA9 entry or part of it): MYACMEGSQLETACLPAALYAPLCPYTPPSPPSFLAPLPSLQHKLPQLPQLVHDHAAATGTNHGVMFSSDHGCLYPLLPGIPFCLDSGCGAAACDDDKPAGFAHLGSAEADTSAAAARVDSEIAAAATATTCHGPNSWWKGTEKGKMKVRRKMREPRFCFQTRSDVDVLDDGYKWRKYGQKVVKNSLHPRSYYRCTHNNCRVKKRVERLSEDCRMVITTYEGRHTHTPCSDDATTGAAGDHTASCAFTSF
In short: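 Binding signal here means per-feature fluorescence intensity in arbitrary units. The values were read on an Axon 4000B scanner after a custom Agilent array, double-stranded by primer extension with Cy5-dUTP, was incubated with 200 nM protein at 25 °C for 1 h in PBS with 2% BSA, salmon testes DNA and 50 µM zinc acetate, then washed. The proteins were transcription factors with an N-terminal polyhistidine tag and DsRed, expressed in E. coli BL21-CodonPlus and purified on Ni–NTA.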

Sequence | binding signal
CTGAGTTCTGTATTGGATCAGCTTCATGTTATCGGCATCACGGAGTCACCTAGTGCAG | 8450 fluorescence intensity (a.u.)
TTGACTGGGTTTTTCTTTTTTTTTTCTGTTTTGTTGTTTGCGGAGTCACCTAGTGCAG | 10100 fluorescence intensity (a.u.)
CGCCGTTGACTTTTTCTCACATGTTTGACCATTCGTCTTACGGAGTCACCTAGTGCAG | 42500 ± 475 fluorescence intensity (a.u.)
CGGCTTCTCGCTTTCTTGTTTCTCGTGGAGTTGCTTTTTTCGGAGTCACCTAGTGCAG | 17500 fluorescence intensity (a.u.)
CCGAGCACCCACCCGCCGCCGCCGCCGTCGCCGATTCATGCGGAGTCACCTAGTGCAG | 9080 fluorescence intensity (a.u.)
CTCACAGTAAGCTTGTCCAACAGATCCATTCCTAACCTACCGGAGTCACCTAGTGCAG | 8140 ± 110 fluorescence intensity (a.u.)
AGTCTGGCTTGCACATCTGCTGTTTACAACACATCAAATTCGGAGTCACCTAGTGCAG | 9810 fluorescence intensity (a.u.)
GGTTTCTTCTCATTCTTCTTTTTTTCCTTTTTTCTACACGCGGAGTCACCTAGTGCAG | 14000 fluorescence intensity (a.u.)
TTGGTGGCCTTTTCTCCCTTTTTTGCATGTGCTTTGCTCTCGGAGTCACCTAGTGCAG | 14100 fluorescence intensity (a.u.)
TTCTTCGTTTTTCTGAGTACGATCTCCCAGGGTTATAATCCGGAGTCACCTAGTGCAG | 8850 fluorescence intensity (a.u.)
AGATGCCTCGTGCTAGGTTTGATTGGTTGGTTGGTTGGTACGGAGTCACCTAGTGCAG | 19400 fluorescence intensity (a.u.)
GATATTGGAGGTGCATCTGTTAGGGTTCGGGTTCTCTCTACGGAGTCACCTAGTGCAG | 16700 fluorescence intensity (a.u.)
AAATTAAATTTAAAAATTTAAATTTTGACTTTTTCTTGACCGGAGTCACCTAGTGCAG | 8250 fluorescence intensity (a.u.)
ATGTACTCCCTCCGTTTCAAAATGTTTGACACCGTTGACTCGGAGTCACCTAGTGCAG | 12300 fluorescence intensity (a.u.)
GCTCTATCTTTACTCGCCATTTAATCGTTGCCTCGCGCTCCGGAGTCACCTAGTGCAG | 16900 fluorescence intensity (a.u.)
GGCTGCTTCAGGGGCGTGGGAGAGGTTTGGGGTTGGTTCACGGAGTCACCTAGTGCAG | 16000 fluorescence intensity (a.u.)
TTTCATTTTTTTTTACCACCTCACCTTCTGTGTTTCTTTTCGGAGTCACCTAGTGCAG | 9040 fluorescence intensity (a.u.)
GTCTCGTGGCACCTCAATTTATTAATCACTACCCCTATACCGGAGTCACCTAGTGCAG | 8710 fluorescence intensity (a.u.)
CCACGTAGGCGCCACGTCAGCCAAAACCGCTCTTAAAACCCGGAGTCACCTAGTGCAG | 8110 fluorescence intensity (a.u.)
TCTCTTTTCTCATTTTTTCGCTTGCCACATCATTTTCTATCGGAGTCACCTAGTGCAG | 9600 fluorescence intensity (a.u.)
GGCTCCAAATCATCTGCCTTCATTGTCAGGCTTCAGTAATCGGAGTCACCTAGTGCAG | 10400 fluorescence intensity (a.u.)
AAGAAGGGGAAGGGAGTTTCTATGGTTCTTGCTGGTGCCGCGGAGTCACCTAGTGCAG | 8750 fluorescence intensity (a.u.)
AATACGGTTTGGAAGGGATCTTTTTTGGTTGGTTGCACTGCGGAGTCACCTAGTGCAG | 9650 fluorescence intensity (a.u.)

Sequence | binding signal
CATTACTTTTTTGGTGGACTTGCAAAAACATGGGCATTTTCGGAGTCACCTAGTGCAG | 8680 fluorescence intensity (a.u.)
TTTCTGTTTAACGTCAACCCGGCTGTTTTCGCCCGGTCAACGGAGTCACCTAGTGCAG | 9040 fluorescence intensity (a.u.)
ACTCCTCTTCTCTTCATTTTCTTCTTCCCCTGTGCTTCTCCGGAGTCACCTAGTGCAG | 10900 fluorescence intensity (a.u.)
ACGCTGTTGATTTTTTTAAACATGTTTGACCGTTCGTCTTCGGAGTCACCTAGTGCAG | 13200 fluorescence intensity (a.u.)
GGTGGGAGTGCGCATTGAGGATAAGCCACTGATGACGTCTCGGAGTCACCTAGTGCAG | 8600 fluorescence intensity (a.u.)
AAACAGTTTGACTTTGACTAAAGTTAAAACGTCTTATAACCGGAGTCACCTAGTGCAG | 10900 fluorescence intensity (a.u.)
GGTTATGGGCGGGTTGAGCAATGTTTTTCATGATTAGTCTCGGAGTCACCTAGTGCAG | 18600 fluorescence intensity (a.u.)
TTGTGTAGGTTTTGTTTCTTTCTTCTTTTTTCGAAAAGAGCGGAGTCACCTAGTGCAG | 8940 fluorescence intensity (a.u.)
TTGTGTGTTCTTCCATCTGGCAATGGCATCTGCAGCAGCACGGAGTCACCTAGTGCAG | 9530 fluorescence intensity (a.u.)
CGCCGTTGACTTTTTTAAATATGTTTGACCGTTCGTCTTACGGAGTCACCTAGTGCAG | 39400 fluorescence intensity (a.u.)
ATTCGTGCTCAGTTGTTTCTTTTCCAACTCCGGCGTCCTCCGGAGTCACCTAGTGCAG | 8150 fluorescence intensity (a.u.)
ACCTTCGGTGTACTTTTTCCTTAGTCTGCCGGCTTATTTACGGAGTCACCTAGTGCAG | 9490 fluorescence intensity (a.u.)
TTTCTCTTTGCACCCTAGCCTCATGTTCTTCTTCTTCCTCCGGAGTCACCTAGTGCAG | 8680 fluorescence intensity (a.u.)
TAGGCTGATGGGTCTTCATGCTTCGGTTCATCTTCGTCTCCGGAGTCACCTAGTGCAG | 10200 fluorescence intensity (a.u.)
GAAAATATCTGAAAGATACCGTTTGTCGTACTCCTTTTCTCGGAGTCACCTAGTGCAG | 9000 fluorescence intensity (a.u.)
TCGCTGTGAGTGGAGGAGGAGGAGGAAGGGGAGGAGGATGCGGAGTCACCTAGTGCAG | 8630 fluorescence intensity (a.u.)
TCGGTACTCTTGCTGAAGCAATCCTTTCTTCCTTGCCTAACGGAGTCACCTAGTGCAG | 9140 fluorescence intensity (a.u.)
GAAATGTCAAATATTTGTTAAAAAGTCAACGGCGTCATACCGGAGTCACCTAGTGCAG | 11900 fluorescence intensity (a.u.)
CTGTATCCATCCCTAAATATTTGACGCCGTTGACTTTTCTCGGAGTCACCTAGTGCAG | 25600 fluorescence intensity (a.u.)
CGATCAACGTTTGACTATTTGTTTTATTCAAAATTTTTGTCGGAGTCACCTAGTGCAG | 9460 fluorescence intensity (a.u.)
GTATGTGCCACGTCATCCAAAACCGGCCACAATACTGTCGCGGAGTCACCTAGTGCAG | 8130 fluorescence intensity (a.u.)
AAACGTATGGCTGCTCTCTCTCTGCTGATGATCTCTCTCTCGGAGTCACCTAGTGCAG | 8180 fluorescence intensity (a.u.)
